Pf apPOL inh – Pf-apPOL DNA polymerase inhibition | actives 0.25% (n = 210,000) | inhibition, % at 10 µM | Recombinant Pf-apPOL, molecular beacon fluorescence, 1.5 h | AID 1794808
mHTT-CaM PPI inh – inhibitors of human mutant huntingtin-calmodulin interaction. P42858. AID 1671202. AlphaScreen His-mHTT/GST-CaM binding, luminescence. inhibition, % at 15 µM. actives 3.6% (n = 190,000);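 note: 0% = both proteins with DMSO and 100% = one protein alone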
* marks the source's active call; other numbers are inactive results; i = inactive; . = no result shown; ! = not active in a repeat. Hits are enriched below; roughly 3.5% of the tested compounds scored in any of these assays. Cut-off read from the data, not from the text of the source: active = inhibition above about 50%; inactive = the rest.

SMILES	Pf apPOL inh	mHTT-CaM PPI inh
COc1ccccc1N1CCN(Cc2cc([N+](=O)[O-])c(O)c3ncccc23)CC1	2.5	100.2*
O=C(NCc1ccccc1Cl)c1c(O)c2ccccc2[nH]c1=O	0.1	9.0
Cc1ccc(-c2ccc(C)cc2[N+](=O)[O-])c([N+](=O)[O-])c1	-1.4	.
COC(=O)c1ccc(C(=O)Nc2nnc(-c3cc(Cl)ccc3Cl)o2)cc1	-3.7	-23.8
COc1cc2c(cc1OC)C(C(=O)Nc1cc(C)on1)C(c1ccccc1F)N(C)C2=O (stereo not given)	5.3	2.0
COc1ccc(-c2csc(Nc3ccccc3OC)n2)cc1F	10.8	42.7
Cc1ccccc1-n1nc2c(c1NC(=O)/C=C/c1ccccc1)CSC2	-4.1	81.0*
O=S(=O)(c1ccc(F)cc1F)N1CCC(N2CCOCC2)CC1	0.4	-0.5
CCN(CCNC(=O)CN1N=C(c2ccc(Cl)cc2)CCC1=O)c1ccccc1	-10.0	65.0*
Cc1cc(C)cc(NC(=O)c2cc(S(=O)(=O)N3CC(C)CC(C)C3)ccc2F)c1 (stereo not given)	7.9	-1.0
CCCC(=O)NC(c1ccc(OC)c(OC)c1)c1cc(Cl)c2cccnc2c1O (stereo not given)	-49.7	25.0
CCCCOc1ccc(C(=O)Nc2ccc(NC(=O)CCC)cc2)cc1	98.6*	-0.5
Cc1ccc(Nc2nc(-c3ccc(F)cc3)cs2)cc1Cl	4.1	63.5*
O=c1nc(/C=C/c2ccc(-c3cccc(Cl)c3)o2)cc(C(F)(F)F)[nH]1	-6.3	91.0*
O=C1S/C(=C\c2ccc(O)c(O)c2)C(=O)N1c1ccc(Cl)cc1	-6.0	88.0*
Cc1nn(C)c(C)c1CNC(=O)c1cc2n(n1)CCCN(Cc1ccc(F)cc1)C2=O	1.2	-2.9
Cc1ccc(C(=O)NN(C)C)o1	.	-2.9
Cc1ccccc1NC1=CC(=NS(=O)(=O)c2ccc(F)cc2)c2ccccc2C1=O	3.3	96.0*
C=CCc1ccccc1OCC(O)CN1CCN(c2ccc(F)cc2)CC1 (stereo not given)	-12.9	75.5*
O=C(NC1CC2CC1CN2C(=O)c1ccccc1Cl)c1cccs1 (stereo not given)	-2.2	1.0
COc1ccc(CN2COc3ccc4c(=O)c(-c5ccccc5)c(C)oc4c3C2)cc1	-8.6	11.6
CC1CCN(Cc2nc(C(=O)NC3CCCCC3)co2)CC1	-2.4	-3.3
O=C(c1ccc2ncsc2c1)N1CCCC(c2nnc(-c3ccccc3F)s2)C1 (stereo not given)	-16.5	3.1
COc1ccc(SCC(=O)Nc2sc3c(c2C#N)CCN(C(C)=O)C3)cc1	-14.6	15.1
COc1cccc2cc(C(N)=O)c(=Nc3ccc(C(C)=O)cc3)oc12	-1.1	2.0
SMILES	Pf apPOL inh	mHTT-CaM PPI inh
COc1ccc(O)c(C2=Nc3ccccc3N=C(c3cccc([N+](=O)[O-])c3)C2)c1	-2.4	57.0*
Cc1oc2cc(O)ccc2c(=O)c1-c1ccccc1	-0.2	-3.3
COCCCNC(=O)N(C)C1CCN(c2nccnc2OC)C1 (stereo not given)	-1.8	2.9
Clc1ccc(-c2csc(Nc3ccccc3)n2)cc1	0.2	.
Cc1ccc(C(=O)Nc2c3c(nn2-c2ccc(C)cc2C)CSC3)cc1	-7.7	32.0
COc1ccc(-c2nc3cccnc3n2C2CCN(C(=O)Nc3cccc(C)c3)C2)cc1 (stereo not given)	-2.4	61.5*
CC12C=CC3(CN(Cc4ccccc4)C(=O)C3C1C(=O)NCCC1=CCCCC1)O2 (stereo not given)	-8.9	27.0
Cc1ccc(CNC(=O)CC2CCN(C(=O)c3ccccc3)CC2)o1	-4.4	0.8
CCCN1CCC(=O)N([C@H](COc2ccccc2)Cc2ccccc2)CC1	-7.5	6.8
Nc1nc2n(n1)C(c1cccs1)CC(c1ccc(Cl)cc1Cl)N2 (stereo not given)	-13.4	78.5*
Cc1ccc(Cl)cc1NC(=O)C1CC(=O)N(CCc2c[nH]c3ccc(F)cc23)C1 (stereo not given)	-3.6	88.8*
COc1cc(/C=C(\C#N)c2nc3ccccc3[nH]2)c(Br)cc1O	-6.1	42.0
COc1cc(/C=C2\C(=O)ON=C2C)cc(Br)c1OC	3.5	24.0
CC1(c2ccc(Cl)cc2)CC(C)(C)N(C(=O)c2cccnc2)c2ccccc21 (stereo not given)	3.8	48.0
OCCNc1nc(NN2CCOCC2)nc2c1cnn2-c1ccc(Cl)cc1	0.1	4.6
COc1ccc(NC(=O)CSc2cccc3cccnc23)cc1	-6.7	53.1*!
CCc1nc2c(c3nn(C)c(=O)n13)CCCC2	2.3	-7.9
COc1ccc(/C=C2/N=C(c3ccco3)OC2=O)c(OC)c1OC	-3.6	0.0
Oc1c(C(Nc2cccc(Cl)c2)c2ccncc2)ccc2cccnc12 (stereo not given)	-9.6	100.3*
CCCCOc1ccc(C2C3CCCC=C3C(C#N)=C(N)C2(C#N)C#N)cc1 (stereo not given)	1.1	55.0*
COCOCCn1cc(CN2CCS(=O)(=O)N(Cc3ccc(-c4ccc(F)cc4)cc3)C(CC(C)C)C2=O)nn1 (stereo not given)	-10.2	69.4*
Cc1nc2c(-c3ccc(Cl)cc3)c(C)nn2c(N)c1-c1ccccc1	-5.1	-3.5
